Our source for the growth inhibition values is PubChem BioAssay (NCI).

The panel holds about 79,000 compounds, 15% with a hit somewhere; the sample as a whole holds those more often. Active and inactive are the calls of the source. No stated cut-off is given here; in the data, active means growth inhibition above about 70%; inactive means the rest.

The first assay in a line: NCI Yeast Anticancer Drug Screen. Data for the rad52 strain (AID 147).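 Further: 0% = growth of vehicle-treated control cultures.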 The settings on record: S. cerevisiae rad52 mutant growth inhibition; at 1.2 µM; hits give high values. Summed up:
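Genetically altered yeast (DNA damage repair defect) treated with compound; inhibition calculated relative to vehicle.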
For `C/C(=N\NC(=S)SCc1ccccc1)c1ccccn1`, the growth inhibition is 15% (inactive).
On the same count and under the same terms, for `CC[C@@]1(O)C(=O)OCc2c1cc1n(c2=O)Cc2cc3c(N)cccc3nc2-1` the value was 54% (inactive); for `CN(C)c1ccc(Sc2ccc3nc(N)nc(N)c3c2)cc1`, 9% (inactive).
Consider `CC(=O)OCCOCNC(=S)N/N=C(\C)c1cnccn1`, for which the growth inhibition was -27% (inactive).
Turning to `COc1ccc(C2c3cc4c(cc3OC(C)(O)C2C)OCO4)c(OC)c1` (stereo not drawn), the growth inhibition is -1% (inactive).
With `COc1cc(C2SCC(=O)N2c2ccc(-c3ccc(-n4c(-c5ccccc5)nc5ccccc5c4=O)cc3)cc2)cc(OC)c1OC` (stereo not drawn), the growth inhibition is -3% (inactive).
Same read-out and setting: for `COc1ccc(Br)c(C(=O)Sc2nnnn2-c2cccc(Cl)c2)c1` the value was 23% (inactive); for `O=C(NNc1ccnc2cc(Cl)ccc12)/C(=C\c1ccccc1Cl)NC(=O)c1ccccc1`, 15% (inactive); for `CSC(=S)Nc1cccc(C)n1`, -6% (inactive).
As to `O=C(/C=C\c1ccc(Cl)cc1Cl)c1cccs1`, the growth inhibition is -2% (inactive).
The same measure, in the same setting: with `COc1ccc(-c2cn(-c3ccc(I)cc3)c3ncnc(N)c23)cc1` the figure was -2% (inactive).
Same read-out and setting: for `CN(C)c1ccc(C(C#N)=C(C#N)C#N)cc1` the value was -2% (inactive); for `COc1cc(/C=C2\CCc3ccccc3C2=O)cc(OC)c1OC`, 3% (inactive); for `CC(C)/C(Cl)=N\OC(=O)Nc1cccc(Cl)c1`, -4% (inactive).
Regarding `CC1(C)[C@@H]2CC[C@]1(C)[C@H](OC(=O)CSC#N)C2`, the growth inhibition is 0% (inactive).
Still for that read-out and setting: with `NNC(=O)CCc1ccc2ccc3ccccc3c2c1` the figure was -1% (inactive); with `COc1ccc(/C(C)=N/OC(=O)c2c(-c3ccccc3Cl)noc2C)cc1CN1CCOCC1`, 21% (inactive); with `C=CC(C)(O)CCC1C(=C)C(O)CC2C(C)(C)CCCC12C` (stereo not drawn), 27% (inactive).
For `S=C(Nc1ccc(Cl)c(Cl)c1)SCc1ccc2c(c1)OCO2`, the growth inhibition is 6% (inactive).
In the case of `COc1cc(C2C3=C(COC3=O)Oc3cc4c(cc32)OCO4)ccc1O` (stereo not drawn), the growth inhibition was -1% (inactive).
On the same count and under the same terms, for `S=C(Nc1ccc(Cl)cc1)SC1CCCCC1` the value was 6% (inactive); for `Nc1nc(-c2cccnc2)cc(-c2cc(-c3cccnc3)nc(N)n2)n1`, 0% (inactive); for `COC1=CC(=O)C2C(C1=O)C(c1ccc(Cl)cc1)[C@@H]2C` (stereo partly drawn), 12% (inactive).
For the molecule `c1ccc(-c2nc3cccnc3s2)cc1`, the growth inhibition was 1% (inactive).
The same measure, in the same setting: with `O=[N+]([O-])c1cc(CCl)ccc1CCl` the figure was 6% (inactive).
Same read-out and setting: with `COc1ccc(/C=C2\SC(=S)N(/C=C/c3nc4ccccc4[nH]c3=O)C2=O)cc1OC` the figure was 7% (inactive); with `CCCN(CCC)CC(O)c1cc(-c2ccc(Cl)cc2)nc2c(C)c(Cl)ccc12` (stereo not drawn), -2% (inactive); with `O=C(Nc1ccccc1)OCCc1ccc(Cl)c(Cl)c1`, 0% (inactive).
Still for that read-out and setting: with `CC(O)C(O)C(O)C(/C=N\Nc1ccccc1)=N/Nc1ccccc1` (stereo not drawn) the figure was 5% (inactive); with `C#CCCCc1ccccc1`, -67% (inactive).
For `CC(=O)Cc1ccc[cH-]1.[Fe+2].c1cc[cH-]c1`, the growth inhibition was 5% (inactive).
With `Cc1cc(I)ccc1N`, the growth inhibition was 24% (inactive).
Consider `FC(F)(F)c1cc(NC(=S)N2c3ccccc3-n3cccc3C2c2cccnc2)cc(C(F)(F)F)c1` (stereo not drawn), for which the growth inhibition is -3% (inactive).
Still for that read-out and setting: with `CC(C)(CN1CCCCC1)C(=O)CC(SCCS(=O)(=O)O)c1ccc(Br)cc1` (stereo not drawn) the figure was 1% (inactive).
For `C[Si](C)(C)CNC(=O)OCc1ccccc1`, the growth inhibition was -1% (inactive).
Turning to `CC(C(=O)N1C(=O)N(C(=O)[C@H](C)C(O)c2ccccc2)[C@H](c2ccccc2)[C@H]1c1ccccc1)[C@@H](O)c1ccccc1` (stereo partly drawn), the growth inhibition was -1% (inactive).
Still for that read-out and setting: for `Oc1cccc2c(Cl)ccnc12` the value was 42% (inactive); for `O=C1C=CC(=C(c2ccccc2)c2ccccc2)c2ccccc21`, 6% (inactive); for `S=C(S)NN1CCOCC1`, 84% (active).

Staying with this assay, now noted: S. cerevisiae rad52 mutant growth inhibition; at 3.7 µM; hits give high values.
For `C/C(=N\NC(=S)SCc1ccccc1)c1ccccn1`, the growth inhibition is 13% (inactive).
With `CC[C@@]1(O)C(=O)OCc2c1cc1n(c2=O)Cc2cc3c(N)cccc3nc2-1`, the growth inhibition is 79% (active).
On the same count and under the same terms, for `CN(C)c1ccc(Sc2ccc3nc(N)nc(N)c3c2)cc1` the value was 28% (inactive); for `CC(=O)OCCOCNC(=S)N/N=C(\C)c1cnccn1`, -41% (inactive).
Still for that read-out and setting: for `COc1ccc(C2c3cc4c(cc3OC(C)(O)C2C)OCO4)c(OC)c1` (stereo not drawn) the value was 1% (inactive); for `COc1cc(C2SCC(=O)N2c2ccc(-c3ccc(-n4c(-c5ccccc5)nc5ccccc5c4=O)cc3)cc2)cc(OC)c1OC` (stereo not drawn), -1% (inactive); for `COc1ccc(Br)c(C(=O)Sc2nnnn2-c2cccc(Cl)c2)c1`, 29% (inactive).
The same measure, in the same setting: for `O=C(NNc1ccnc2cc(Cl)ccc12)/C(=C\c1ccccc1Cl)NC(=O)c1ccccc1` the value was 11% (inactive).
Consider `CSC(=S)Nc1cccc(C)n1`, for which the growth inhibition was -5% (inactive).
Same read-out and setting: for `O=C(/C=C\c1ccc(Cl)cc1Cl)c1cccs1` the value was -3% (inactive); for `COc1ccc(-c2cn(-c3ccc(I)cc3)c3ncnc(N)c23)cc1`, -5% (inactive).
The same measure, in the same setting: for `CN(C)c1ccc(C(C#N)=C(C#N)C#N)cc1` the value was -1% (inactive); for `COc1cc(/C=C2\CCc3ccccc3C2=O)cc(OC)c1OC`, -3% (inactive).
On the same count and under the same terms, for `CC(C)/C(Cl)=N\OC(=O)Nc1cccc(Cl)c1` the value was -7% (inactive).
For the molecule `CC1(C)[C@@H]2CC[C@]1(C)[C@H](OC(=O)CSC#N)C2`, the growth inhibition was 3% (inactive).
In the case of `NNC(=O)CCc1ccc2ccc3ccccc3c2c1`, the growth inhibition was -3% (inactive).
On the same count and under the same terms, with `COc1ccc(/C(C)=N/OC(=O)c2c(-c3ccccc3Cl)noc2C)cc1CN1CCOCC1` the figure was 23% (inactive); with `C=CC(C)(O)CCC1C(=C)C(O)CC2C(C)(C)CCCC12C` (stereo not drawn), 26% (inactive).
With `S=C(Nc1ccc(Cl)c(Cl)c1)SCc1ccc2c(c1)OCO2`, the growth inhibition was 54% (inactive).
Consider `COc1cc(C2C3=C(COC3=O)Oc3cc4c(cc32)OCO4)ccc1O` (stereo not drawn), for which the growth inhibition is 2% (inactive).
Same read-out and setting: with `S=C(Nc1ccc(Cl)cc1)SC1CCCCC1` the figure was 24% (inactive); with `Nc1nc(-c2cccnc2)cc(-c2cc(-c3cccnc3)nc(N)n2)n1`, 0% (inactive).
Turning to `COC1=CC(=O)C2C(C1=O)C(c1ccc(Cl)cc1)[C@@H]2C` (stereo partly drawn), the growth inhibition is 25% (inactive).
Still for that read-out and setting: with `c1ccc(-c2nc3cccnc3s2)cc1` the figure was 1% (inactive); with `O=[N+]([O-])c1cc(CCl)ccc1CCl`, 11% (inactive).
The same measure, in the same setting: for `COc1ccc(/C=C2\SC(=S)N(/C=C/c3nc4ccccc4[nH]c3=O)C2=O)cc1OC` the value was 10% (inactive); for `CCCN(CCC)CC(O)c1cc(-c2ccc(Cl)cc2)nc2c(C)c(Cl)ccc12` (stereo not drawn), 2% (inactive); for `O=C(Nc1ccccc1)OCCc1ccc(Cl)c(Cl)c1`, 10% (inactive).
`CC(O)C(O)C(O)C(/C=N\Nc1ccccc1)=N/Nc1ccccc1` (stereo not drawn): the growth inhibition was 10% (inactive).
Regarding `C#CCCCc1ccccc1`, the growth inhibition was -68% (inactive).
Same read-out and setting: with `CC(=O)Cc1ccc[cH-]1.[Fe+2].c1cc[cH-]c1` the figure was 7% (inactive); with `Cc1cc(I)ccc1N`, 4% (inactive); with `FC(F)(F)c1cc(NC(=S)N2c3ccccc3-n3cccc3C2c2cccnc2)cc(C(F)(F)F)c1` (stereo not drawn), -5% (inactive).
On the same count and under the same terms, with `CC(C)(CN1CCCCC1)C(=O)CC(SCCS(=O)(=O)O)c1ccc(Br)cc1` (stereo not drawn) the figure was 6% (inactive); with `C[Si](C)(C)CNC(=O)OCc1ccccc1`, -4% (inactive).
Turning to `CC(C(=O)N1C(=O)N(C(=O)[C@H](C)C(O)c2ccccc2)[C@H](c2ccccc2)[C@H]1c1ccccc1)[C@@H](O)c1ccccc1` (stereo partly drawn), the growth inhibition was -2% (inactive).
For the molecule `Oc1cccc2c(Cl)ccnc12`, the growth inhibition is 99% (active).
Consider `O=C1C=CC(=C(c2ccccc2)c2ccccc2)c2ccccc21`, for which the growth inhibition was 3% (inactive).
For the molecule `S=C(S)NN1CCOCC1`, the growth inhibition was 68% (inactive).
